From PubChem BioAssay (NCATS)
Records with an inconclusive call do not appear. Activity calls are given as the source filed them. The call rests on the fitted dose curve; in most records, active means well fitted inhibition curve with a large enough effect; inconclusive means small, poorly fitted or top-dose-only effect; inactive means flat fitted curve, though single readings scatter.

Tests used:
[1] = qHTS profiling for inhibitors of Plasmodium falciparum proliferation (AID 504749);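 on activity, negative = inhibition: 0% = DMSO vehicle and full inhibition = artemisinin control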; on all read-outs here: nearly all actives have a fitted effect of over 60% in size; details: P. falciparum in erythrocytes, SYBR Green DNA, 72 h; for activity, negative = inhibition: at 28.7 µM (top of the series)
How it was run: (§1)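 Readout was DNA-dye fluorescence from lysed cultures, ex 485/em 535 nm. Parasitized red cells had grown 72 h with compound; data scaled between 0.29 uM artemisinin and DMSO wells and corrected using vehicle-only plates.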

[2] = test system: 3D7; assay: as above; details: P. falciparum in erythrocytes, SYBR Green DNA, 72 h; series mostly up to 28.7 µM
How it was run: as §1

[3] = test system: 7G8; assay: as above; details: P. falciparum in erythrocytes, SYBR Green DNA, 72 h; series mostly up to 28.7 µM
How it was run: as §1

[4] = test system: AA1029; assay: as above; details: P. falciparum in erythrocytes, SYBR Green DNA, 72 h; series mostly up to 28.7 µM
How it was run: as §1

[5] = test system: AS120; assay: as above; details: P. falciparum in erythrocytes, SYBR Green DNA, 72 h; series mostly up to 28.7 µM
How it was run: as §1

[6] = test system: ATS189; assay: as above; details: P. falciparum in erythrocytes, SYBR Green DNA, 72 h; series mostly up to 28.7 µM
How it was run: as §1

[7] = test system: ATS95; assay: as above; details: P. falciparum in erythrocytes, SYBR Green DNA, 72 h; series mostly up to 28.7 µM
How it was run: as §1

[8] = test system: C2A; assay: as above; details: P. falciparum in erythrocytes, SYBR Green DNA, 72 h; series mostly up to 28.7 µM
How it was run: as §1

[9] = test system: CP185; assay: as above; details: P. falciparum in erythrocytes, SYBR Green DNA, 72 h; series mostly up to 28.7 µM
How it was run: as §1

[10] = test system: CP191; assay: as above; details: P. falciparum in erythrocytes, SYBR Green DNA, 72 h; series mostly up to 28.7 µM
How it was run: as §1

[11] = test system: CP192; assay: as above; details: P. falciparum in erythrocytes, SYBR Green DNA, 72 h; series mostly up to 28.7 µM
How it was run: as §1

[12] = test system: CP194; assay: as above; details: P. falciparum in erythrocytes, SYBR Green DNA, 72 h; series mostly up to 28.7 µM
How it was run: as §1

[13] = test system: CP201; assay: as above; details: P. falciparum in erythrocytes, SYBR Green DNA, 72 h; series mostly up to 28.7 µM
How it was run: as §1

[14] = test system: CP203; assay: as above; details: P. falciparum in erythrocytes, SYBR Green DNA, 72 h; series mostly up to 28.7 µM
How it was run: as §1

[15] = test system: CP211; assay: as above; details: P. falciparum in erythrocytes, SYBR Green DNA, 72 h; series mostly up to 28.7 µM
How it was run: as §1

[16] = test system: CP215; assay: as above; details: P. falciparum in erythrocytes, SYBR Green DNA, 72 h; series mostly up to 28.7 µM
How it was run: as §1

[17] = test system: CP217; assay: as above; details: P. falciparum in erythrocytes, SYBR Green DNA, 72 h; series mostly up to 28.7 µM
How it was run: as §1

[18] = test system: CP237; assay: as above; details: P. falciparum in erythrocytes, SYBR Green DNA, 72 h; series mostly up to 28.7 µM
How it was run: as §1

[19] = test system: CP238; assay: as above; details: P. falciparum in erythrocytes, SYBR Green DNA, 72 h; series mostly up to 28.7 µM
How it was run: as §1

[20] = test system: CP247; assay: as above; details: P. falciparum in erythrocytes, SYBR Green DNA, 72 h; series mostly up to 28.7 µM
How it was run: as §1
Potency means the concentration at half of the fitted maximal effect.

O=C(O)/C=C/C(=O)Nc1ccc(S(=O)(=O)Nc2nccs2)cc1
inactive: activity, negative = inhibition ([1]; parasite line A) 17.5% | activity, negative = inhibition ([1]; parasite line B) -1.66% | Potency [2] | Potency [3] | Potency [4] | Potency [5] | Potency [6] | Potency [7] | Potency [8] | Potency [9] | Potency [10] | Potency [11] | Potency [12] | Potency [13] | Potency [14] | Potency [15] | Potency [16] | Potency [17] | Potency [18] | Potency [19] | Potency [20]

O=C1c2ccccc2C(=O)c2c1ccc(O)c2O
inactive: activity, negative = inhibition ([1]; parasite line A) 4.44% | activity, negative = inhibition ([1]; parasite line B) -3.93% | Potency [2] | Potency [3] | Potency [4] | Potency [5] | Potency [6] | Potency [7] | Potency [8] | Potency [9] | Potency [10] | Potency [11] | Potency [12] | Potency [13] | Potency [14] | Potency [15] | Potency [16] | Potency [17] | Potency [18] | Potency [19] | Potency [20]

C[Se]CC[C@H](N)C(=O)O
inactive: activity, negative = inhibition ([1]; parasite line A) 7.69% | activity, negative = inhibition ([1]; parasite line B) 13.1% | Potency [2] | Potency [3] | Potency [4] | Potency [5] | Potency [6] | Potency [7] | Potency [8] | Potency [9] | Potency [10] | Potency [11] | Potency [12] | Potency [13] | Potency [14] | Potency [15] | Potency [16] | Potency [17] | Potency [18] | Potency [19] | Potency [20]

CCCCCCCCCCCC(=O)OCC(O)CO (configuration not stated)
inactive: activity, negative = inhibition ([1]; parasite line A) 0.724% | activity, negative = inhibition ([1]; parasite line B) -1.86% | Potency [2] | Potency [3] | Potency [4] | Potency [5] | Potency [6] | Potency [7] | Potency [8] | Potency [9] | Potency [10] | Potency [11] | Potency [12] | Potency [13] | Potency [14] | Potency [15] | Potency [16] | Potency [17] | Potency [18] | Potency [19] | Potency [20]

CN(CCO)CC(O)Cn1cnc2c1c(=O)n(C)c(=O)n2C (configuration not stated) (tested in a mixture with another compound)
inactive: activity, negative = inhibition ([1]; parasite line A) 12.7% | activity, negative = inhibition ([1]; parasite line B) 12.8% | Potency [2] | Potency [3] | Potency [4] | Potency [5] | Potency [6] | Potency [7] | Potency [8] | Potency [9] | Potency [10] | Potency [11] | Potency [12] | Potency [13] | Potency [14] | Potency [15] | Potency [16] | Potency [17] | Potency [18] | Potency [19] | Potency [20]

FC(F)(F)C(F)(F)C(F)(F)C(F)(F)C(F)(F)F
inactive: activity, negative = inhibition ([1]; parasite line A) 11% | activity, negative = inhibition ([1]; parasite line B) 17.9% | Potency [2] | Potency [3] | Potency [4] | Potency [5] | Potency [6] | Potency [7] | Potency [8] | Potency [9] | Potency [10] | Potency [11] | Potency [12] | Potency [13] | Potency [14] | Potency [15] | Potency [16] | Potency [17] | Potency [18] | Potency [19] | Potency [20]

O=C(O)c1ccc(OCCn2ccnc2)cc1
inactive: activity, negative = inhibition ([1]; parasite line A) 13.9% | activity, negative = inhibition ([1]; parasite line B) 6.25% | Potency [2] | Potency [3] | Potency [4] | Potency [5] | Potency [6] | Potency [7] | Potency [8] | Potency [9] | Potency [10] | Potency [11] | Potency [12] | Potency [13] | Potency [14] | Potency [15] | Potency [16] | Potency [17] | Potency [18] | Potency [19] | Potency [20]

CC(=O)Oc1cccc(C(=O)O)c1OC(C)=O
inactive: activity, negative = inhibition ([1]; parasite line A) 7.04% | activity, negative = inhibition ([1]; parasite line B) 3.67% | Potency [2] | Potency [3] | Potency [4] | Potency [5] | Potency [6] | Potency [7] | Potency [8] | Potency [9] | Potency [10] | Potency [11] | Potency [12] | Potency [13] | Potency [14] | Potency [15] | Potency [16] | Potency [17] | Potency [18] | Potency [19] | Potency [20]

COC(=O)CC[C@H](N)C(=O)O
inactive: activity, negative = inhibition ([1]; parasite line A) 18.1% | activity, negative = inhibition ([1]; parasite line B) 11.5% | Potency [2] | Potency [3] | Potency [4] | Potency [5] | Potency [6] | Potency [7] | Potency [8] | Potency [9] | Potency [10] | Potency [11] | Potency [12] | Potency [13] | Potency [14] | Potency [15] | Potency [16] | Potency [17] | Potency [18] | Potency [19] | Potency [20]

Cc1cc(-c2ccc(N=Nc3ccc4c(S(=O)(=O)O)cc(S(=O)(=O)O)c(N)c4c3O)c(C)c2)ccc1N=Nc1ccc2c(S(=O)(=O)O)cc(S(=O)(=O)O)c(N)c2c1O
inactive: activity, negative = inhibition ([1]; parasite line A) 3.16% | activity, negative = inhibition ([1]; parasite line B) 5.39% | Potency [2] | Potency [3] | Potency [4] | Potency [5] | Potency [6] | Potency [7] | Potency [8] | Potency [9] | Potency [10] | Potency [11] | Potency [12] | Potency [13] | Potency [14] | Potency [15] | Potency [16] | Potency [17] | Potency [18] | Potency [19] | Potency [20]

CO/N=C(\C(=O)N[C@@H]1C(=O)N2C(C(=O)[O-])=C(C[n+]3cccc4c3CCC4)CS[C@H]12)c1csc(N)n1
inactive: activity, negative = inhibition ([1]; parasite line A) 12.2% | activity, negative = inhibition ([1]; parasite line B) 2.56% | Potency [2] | Potency [3] | Potency [4] | Potency [5] | Potency [6] | Potency [7] | Potency [8] | Potency [9] | Potency [10] | Potency [11] | Potency [12] | Potency [13] | Potency [14] | Potency [15] | Potency [16] | Potency [17] | Potency [18] | Potency [19] | Potency [20]

C=CC[C@@H]1/C=C(\C)C[C@H](C)C[C@H](OC)[C@H]2O[C@@](O)(C(=O)C(=O)N3CCCC[C@H]3C(=O)O[C@H](/C(C)=C/[C@@H]3CC[C@@H](O)[C@H](OC)C3)[C@H](C)[C@@H](O)CC1=O)[C@H](C)C[C@@H]2OC
active: Potency ([1]; parasite line A) 2000 nM | Potency ([1]; parasite line B) 1260 nM | Potency [2] 891 nM | Potency [3] 1000 nM | Potency [4] 2000 nM | Potency [5] 1410 nM | Potency [6] 1000 nM | Potency [7] 2240 nM | Potency [8] 251 nM | Potency [9] 891 nM | Potency [10] 1260 nM | Potency [11] 3790 nM | Potency [12] 4260 nM | Potency [13] 5360 nM | Potency [14] 4780 nM | Potency [15] 4780 nM | Potency [16] 3790 nM | Potency [17] 3160 nM | Potency [18] 708 nM | Potency [19] 1120 nM | Potency [20] 1410 nM
